We go through 36 compounds from the supplement of paper PMC7411054.

Structures can show the parent of a compound that is named as a salt.

The subject of this experiment is A549-CANX-COX4. Nature of the experiment: phenotypically active (imaging signature differs from DMSO and reproducible) at any of 0.3-9 uM (binary (1 = active, 0 = inactive)); higher = active. To be noted: treatment time: 24 h. Summed up: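 Fifteen reporter lines derived from A549, HepG2 and WPMY1 cells by gene editing, carrying BFP for segmentation plus GFP and RFP/FusionRed markers, were exposed to 0.3, 1, 3 or 9 µM for 24 h in four wells each and imaged live. Live-cell features from each well were normalised to solvent control wells. A well set counted as deviating when ≥3 of 4 wells lay beyond the 95th percentile of control Euclidean distances, and as reproducible when the median replicate Pearson correlation exceeded the 95th percentile of non-replicates. Phenotypic activity was assigned only when both criteria were met.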
Consider `N[C@@H]1C[C@H]1c1ccccc1` [Tranylcypromine hydrochloride], for which the phenotypically active was 0 (inactive).

As for `C/C=C1\CN2CC[C@]34c5cc(OC)ccc5N5C(=O)C(O)OC[C@@H]([C@H]53)[C@H]1C[C@H]24` (stereo partly specified) [10-Methoxy-o-demethyltsilanine], the phenotypically active is 0 (inactive).

Turning to `Fc1ccccc1C1=NCC(=S)N(CC(F)(F)F)c2ccc(Cl)cc21` [quazepam], the phenotypically active is 0 (inactive).

For the compound `COc1c2c(cc3c1OCO3)CC[N+](C)=C2` [Cotarnine chloride], the phenotypically active is 0 (inactive).

Consider `N[C@H]1C[C@@H]1c1ccccc1` [tranylcypromine], for which the phenotypically active was 0 (inactive).

In the case of `O=c1ccc2ccc3occc3c2o1` [Angelicin], the phenotypically active was 0 (inactive).

Take `C[C@]12COC(=O)C[C@@H]1CC[C@@H]1[C@@H]2CC[C@@]2(C)[C@H]1CC[C@]2(C)O` [oxandrolone]: the phenotypically active was 0 (inactive).

`CC(C)C[C@H](CN)CC(=O)O` [pregabalin]: the phenotypically active was 0 (inactive).

For the compound `NC(=S)N/N=C/c1coc2ccccc2c1=O`, the phenotypically active was 0 (inactive).

Consider `O[C@H]1[C@H](O)[C@@H](O)CN2CC[C@H](O)[C@H]12` [Castanospermine], for which the phenotypically active was 0 (inactive).

Take `Cc1ccc(-c2nc3ccc(C)cn3c2CC(=O)N(C)C)cc1` [zolpidem]: the phenotypically active is 0 (inactive).

Consider `CN1C(CC(O)c2ccccc2)CCCC1CC(O)c1ccccc1` (stereo unspecified) [Lobelanidine hydrochloride], for which the phenotypically active is 0 (inactive).

With `CNC(=O)Oc1ccc2c(c1)[C@]1(C)CCN(C)O[C@@H]1N2C` [Geneserine], the phenotypically active is 0 (inactive).

On to `COc1ccc(C(=O)OC2C[C@H]3CC[C@H](C2)N3C)cc1OC` (stereo partly specified) [Convolamine hydrochloride], for which the phenotypically active was 0 (inactive).

With `CC(C)[N+](C)(CCC(C(N)=O)(c1ccccc1)c1ccccc1)C(C)C` [isopropamide-iodide], the phenotypically active is 0 (inactive).

`CC(C)N(CCC(C(N)=O)(c1ccccc1)c1ccccn1)C(C)C` (stereo unspecified) [disopyramide]: the phenotypically active was 0 (inactive).

For `O=C1C[C@@H]2OCC=C3C[N+]4([O-])CC[C@]56c7ccccc7N1[C@H]5[C@H]2[C@H]3C[C@@H]64` (stereo partly specified) [Genostrychnine base], the phenotypically active is 0 (inactive).

Turning to `C[C@@H]1CN([C@H]2CC[C@](C#N)(c3ccc(F)cc3)CC2)CC[C@]1(C(=O)O)c1ccccc1` [levocabastine], the phenotypically active is 0 (inactive).

Regarding `Cc1ccc(C[N+](C)(C)C)o1` [5-Methylfurmethiodide], the phenotypically active was 0 (inactive).

Regarding `COc1cc2c3cc1Oc1cc(ccc1O)C[C@@H]1c4c(cc(OC)c(O)c4Oc4cccc(c4)C[C@@H]3N(C)CC2)CC[N+]1(C)C` [Tubocurarine chloride pentahydrate (+)], the phenotypically active is 0 (inactive).

Take `CCCC(C)C1(CC)C(=O)N=C(S)NC1=O` (stereo unspecified) [thiopental]: the phenotypically active was 0 (inactive).

`C=C1[C@H]2C[C@@]3([C@@H]1O)[C@@H](C[C@@H]2O)[C@]12[C@@H]4C[C@H]3[C@H]1N(CC)C[C@]4(C)CC[C@@H]2O` [Napelline]: the phenotypically active is 0 (inactive).

Turning to `CO[C@H](C)[C@](O)(C(=O)OCC1=CCN2CC[C@H](O)[C@@H]12)C(C)C` [Heliotrine], the phenotypically active was 0 (inactive).

In the case of `C/C=C1\C[C@@H](C)[C@](O)(CO)C(=O)OCC2=CCN3CC[C@@H](OC1=O)[C@@H]23` [Retrorsine], the phenotypically active was 0 (inactive).

As to `CN(C)NC(=O)CCC(=O)O` [Daminozide], the phenotypically active was 0 (inactive).

For the compound `CN1[C@@H]2CC(=O)C[C@H]1[C@H](O)C2` [6-Hydroxytropinone], the phenotypically active is 0 (inactive).

Regarding `COc1ccc2c3c1O[C@H]1C(=O)CC[C@H]4[C@@H](C2)N(C)CC[C@]314` [hydrocodone], the phenotypically active is 0 (inactive).

With `CCN(C(C)=O)c1cccc(-c2ccnc3c(C#N)cnn23)c1` [zaleplon], the phenotypically active is 0 (inactive).

With `C[N+]1([O-])[C@@H]2C[C@@H](OC(=O)[C@H](CO)c3ccccc3)C[C@H]1[C@@H]1O[C@@H]12` (stereo partly specified) [Genoscopolamine HBr], the phenotypically active was 0 (inactive).

Regarding `NCC1(CC(=O)O)CCCCC1` [gabapentin], the phenotypically active was 0 (inactive).

In the case of `CN1CCc2cc3c(cc2[C@H]1[C@@H]1OC(=O)c2c1ccc1c2OCO1)OCO3` [bicuculine], the phenotypically active was 0 (inactive).

As for `c1cncc(C2CC3CCN2CC3)c1` (stereo unspecified) [RJR 2429 dihydrochloride], the phenotypically active is 0 (inactive).

In the case of `CC1=CC(=O)C2=C(C)C[C@H](O)[C@@H]3[C@H](OC(=O)[C@H]3C)[C@@H]12` [Austricine hydrate], the phenotypically active is 0 (inactive).

For the compound `C=C(C)[C@H]1CN[C@H](C(=O)O)[C@H]1CC(=O)O` [Kainic acid], the phenotypically active was 0 (inactive).

With `C[C@H]1CCC2(NC1)O[C@H]1C[C@H]3[C@@H]4CC[C@H]5C[C@@H](O[C@@H]6O[C@H](CO)[C@H](O[C@@H]7O[C@H](CO)[C@@H](O)[C@H](O[C@@H]8OC[C@@H](O)[C@H](O)[C@H]8O)[C@H]7O[C@@H]7O[C@H](CO)[C@@H](O)[C@H](O)[C@H]7O)[C@H](O)[C@H]6O)CC[C@]5(C)[C@H]4CC[C@]3(C)[C@H]1[C@@H]2C` (stereo partly specified) [Tomatine], the phenotypically active is 0 (inactive).

Consider `CN1[C@@H]2C[C@@H](OC(=O)[C@H](CO)c3ccccc3)C[C@H]1[C@@H]1O[C@@H]12` [Scopolamine hydrobromide], for which the phenotypically active is 0 (inactive).
